According to PubChem BioAssay (Tox21):
Inconclusive results are not listed. Entries that show only a call come without a potency. Calls of active or inactive are those of the source. Unless noted, the call rests on the fitted dose curve; in most records, active means well fitted curve in the direction sought with a large enough effect in the repeat runs; inconclusive means weak or mixed curves; inactive means no such curve, though single readings can be large; an effect the other way counts as inactive or inconclusive. Residues, ends and D or L forms follow the SMILES beside them.

System: not listed separately
Experiment: qHTS assay to identify small molecule antagonists of the peroxisome proliferator-activated receptor delta (PPARd) signaling pathway - cell viability counter screen (AID 743213); further: nearly all actives have a fitted effect of over 50% in size
Conditions: PPARd-bla HEK293H viability, CellTiter-Glo luminescence, 17 h; series mostly up to 62 µM
Method in brief: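 CellTiter-Glo was added to PPARd-bla HEK293H wells following 17 h compound treatment in the presence of 300 nM L165041. Luminescence was recorded after 30 min at room temperature.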

SMILES | outcome
O=C(O)CCC(=O)O | inactive
CCCC(O)C(CC)CO (stereo not given) | inactive
CC(O)CO (stereo not given) | inactive
CC(O)CN(CCN(CC(C)O)CC(C)O)CC(C)O (stereo not given) | inactive
O=C(O)c1cccnc1 | inactive
O=C(O)C(=O)O | inactive
CC(=O)Nc1nnc(S(N)(=O)=O)s1 | inactive
OC(Cn1cncn1)(Cn1cncn1)c1ccc(F)cc1F | inactive
O=C(O)c1cccc([N+](=O)[O-])c1 | inactive
CC(O)C(=O)O (stereo not given) | inactive
Nc1ccn([C@H]2CC[C@@H](CO)O2)c(=O)n1 | inactive
CC1(C)[C@@H]2CC[C@@]1(C)C(=O)C2 | inactive
Cc1ccccc1C(OCCN(C)C)c1ccccc1 (stereo not given) | inactive
Nc1ccc(S(=O)(=O)Nc2nccs2)cc1 | inactive
COC(=O)[C@H](Cc1ccccc1)NC(=O)[C@@H](N)CC(=O)O (H-Asp-Phe-OMe) | inactive
O=C1NC(=O)c2ccccc21 | inactive
CCCCCCCCCCCCCCCC(=O)O | inactive
Cc1ccc(C)c(OCCCC(C)(C)C(=O)O)c1 | inactive

SMILES | outcome
CC(=O)OCC(COC(C)=O)OC(C)=O | inactive
C1N2CN3CN1CN(C2)C3 | inactive
O=c1cc[nH]c(=S)[nH]1 | inactive
CCCNC(=O)NS(=O)(=O)c1ccc(Cl)cc1 | inactive
Nc1ccc(O)c(C(=O)O)c1 | inactive
NC(N)=NC(=O)c1nc(Cl)c(N)nc1N | inactive
CC(C)[C@@H]1CC[C@@H](C)C[C@H]1O | inactive
Cc1ccc(S(=O)(=O)NC(=O)NN2CCCCCC2)cc1 | inactive
O=C(c1ccccc1)c1ccccc1 | inactive
O=C1CN(/N=C/c2ccc([N+](=O)[O-])o2)C(=O)N1 | inactive
c1ccc2[nH]ccc2c1 | inactive
CCCCC(CC)COC(=O)/C=C/c1ccc(OC)cc1 (stereo not given) | inactive
COc1ccc2[nH]cc(CCNC(C)=O)c2c1 | inactive
O=C(O)CCCCCCCC(=O)O | inactive
NC(=O)NC1NC(=O)NC1=O (stereo not given) | inactive
CCCC(CCC)C(=O)O | inactive
O=NO | inactive
Cc1noc(NS(=O)(=O)c2ccc(N)cc2)c1C | inactive

Target: Peroxisome proliferator-activated receptor delta (Homo sapiens) (UniProt Q03181)
Experiment: qHTS assay to identify small molecule antagonists of the peroxisome proliferator-activated receptor delta (PPARd) signaling pathway (AID 743215; active means well fitted inhibition curve with a large enough effect in the signal ratio in the repeat runs, not every such curve was filed as active; the % refers to the signal ratio;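 further: cells stimulated with agonist L165041 at 300 nM final during compound exposure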)
Conditions: HEK293H PPARd-UAS-bla, beta-lactamase FRET ratio, antagonist, 17 h; series mostly up to 62 µM
Method in brief: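 Screen format: qHTS, antagonist mode. HEK293H PPARd-bla cells received compound and 300 nM L165041 (final), 17 h, 37 C. Beta-lactamase detected via FRET substrate fluorescence, 2 h, room temperature.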

Peroxisome proliferator-activated receptor delta (Homo sapiens), sequence (Q03181 whole entry, looked up): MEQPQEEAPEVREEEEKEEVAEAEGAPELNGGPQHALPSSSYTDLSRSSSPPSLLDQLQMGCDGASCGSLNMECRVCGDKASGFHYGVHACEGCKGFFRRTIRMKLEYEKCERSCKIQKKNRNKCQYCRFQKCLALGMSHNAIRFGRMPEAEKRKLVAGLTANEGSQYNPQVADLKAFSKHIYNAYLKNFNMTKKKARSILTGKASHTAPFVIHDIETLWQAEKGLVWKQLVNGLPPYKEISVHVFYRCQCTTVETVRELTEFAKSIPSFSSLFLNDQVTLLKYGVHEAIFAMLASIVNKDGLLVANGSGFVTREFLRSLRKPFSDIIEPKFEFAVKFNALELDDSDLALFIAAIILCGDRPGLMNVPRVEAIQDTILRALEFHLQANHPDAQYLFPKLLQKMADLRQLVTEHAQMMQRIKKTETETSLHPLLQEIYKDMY

SMILES | outcome
O=C(O)CCC(=O)O | inactive
CCCC(O)C(CC)CO (stereo not given) | inactive
CC(O)CO (stereo not given) | inactive
CC(O)CN(CCN(CC(C)O)CC(C)O)CC(C)O (stereo not given) | inactive
OC(Cn1cncn1)(Cn1cncn1)c1ccc(F)cc1F | inactive
CC(O)C(=O)O (stereo not given) | inactive
Nc1ccn([C@H]2CC[C@@H](CO)O2)c(=O)n1 | inactive
CC1(C)[C@@H]2CC[C@@]1(C)C(=O)C2 | inactive
Cc1ccccc1C(OCCN(C)C)c1ccccc1 (stereo not given) | inactive
Nc1ccc(S(=O)(=O)Nc2nccs2)cc1 | inactive
COC(=O)[C@H](Cc1ccccc1)NC(=O)[C@@H](N)CC(=O)O (H-Asp-Phe-OMe) | inactive
Cc1ccc(C)c(OCCCC(C)(C)C(=O)O)c1 | inactive
CC(=O)OCC(COC(C)=O)OC(C)=O | inactive
C1N2CN3CN1CN(C2)C3 | inactive
O=c1cc[nH]c(=S)[nH]1 | inactive
CCCNC(=O)NS(=O)(=O)c1ccc(Cl)cc1 | inactive
Nc1ccc(O)c(C(=O)O)c1 | inactive
CC(C)[C@@H]1CC[C@@H](C)C[C@H]1O | inactive
Cc1ccc(S(=O)(=O)NC(=O)NN2CCCCCC2)cc1 | inactive
c1ccc2[nH]ccc2c1 | inactive
CCCCC(CC)COC(=O)/C=C/c1ccc(OC)cc1 (stereo not given) | inactive
COc1ccc2[nH]cc(CCNC(C)=O)c2c1 | inactive
NC(=O)NC1NC(=O)NC1=O (stereo not given) | inactive
Cc1noc(NS(=O)(=O)c2ccc(N)cc2)c1C | inactive

Target: Bile acid receptor (Homo sapiens) (UniProt Q96RI1)
Experiment: qHTS assay to identify small molecule antagonists of the farnesoid-X-receptor (FXR) signaling pathway (AID 743217; active means well fitted inhibition curve with a large enough effect in the signal ratio in the repeat runs, not every such curve was filed as active; the % refers to the signal ratio)
Conditions: HEK293T FXR-UAS-bla, beta-lactamase ratio, CDCA-stimulated, 16 h; series mostly up to 62.6 µM
Method in brief: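 Quantitative HTS, beta-lactamase reporter format: FXR-UAS-bla HEK 293T cells co-treated 16 h at 37 °C with compounds and 50 uM final chenodeoxycholic acid, then read by B/G FRET fluorescence.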

Bile acid receptor (Homo sapiens), sequence (Q96RI1 whole entry, looked up): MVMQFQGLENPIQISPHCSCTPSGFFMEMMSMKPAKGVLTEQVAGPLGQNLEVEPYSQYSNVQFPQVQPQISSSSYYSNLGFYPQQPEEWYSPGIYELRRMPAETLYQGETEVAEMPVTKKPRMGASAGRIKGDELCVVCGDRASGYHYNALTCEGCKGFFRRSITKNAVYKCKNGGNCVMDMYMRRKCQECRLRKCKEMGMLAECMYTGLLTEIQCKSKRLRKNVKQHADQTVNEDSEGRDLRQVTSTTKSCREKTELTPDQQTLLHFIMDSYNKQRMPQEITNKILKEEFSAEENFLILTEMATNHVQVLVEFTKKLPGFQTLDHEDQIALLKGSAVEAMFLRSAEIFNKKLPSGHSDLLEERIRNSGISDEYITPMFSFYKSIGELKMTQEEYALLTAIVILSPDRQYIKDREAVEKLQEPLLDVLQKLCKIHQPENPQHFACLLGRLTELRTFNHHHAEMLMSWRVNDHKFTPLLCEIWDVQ

SMILES | Potency
O=C(O)CCC(=O)O | inactive
CC(O)CN(CCN(CC(C)O)CC(C)O)CC(C)O (stereo not given) | inactive
CC(O)C(=O)O (stereo not given) | inactive
Cc1ccccc1C(OCCN(C)C)c1ccccc1 (stereo not given) | inactive
COC(=O)[C@H](Cc1ccccc1)NC(=O)[C@@H](N)CC(=O)O (H-Asp-Phe-OMe) | inactive
O=C1NC(=O)c2ccccc21 | inactive
Cc1ccc(C)c(OCCCC(C)(C)C(=O)O)c1 | inactive
C1N2CN3CN1CN(C2)C3 | inactive
O=c1cc[nH]c(=S)[nH]1 | inactive
Nc1ccc(O)c(C(=O)O)c1 | inactive
CC(C)[C@@H]1CC[C@@H](C)C[C@H]1O | inactive
O=C(c1ccccc1)c1ccccc1 | inactive
COc1ccc2[nH]cc(CCNC(C)=O)c2c1 | inactive
Cc1noc(NS(=O)(=O)c2ccc(N)cc2)c1C | inactive

System: not listed separately
Experiment: qHTS assay to identify small molecule agonists of the farnesoid-X-receptor (FXR) signaling pathway - cell viability counter screen (AID 743218); further: nearly all actives have a fitted effect of over 45% in size
Conditions: FXR-bla HEK293T viability, CellTiter-Glo luminescence, 16 h; series mostly up to 62.6 µM
Method in brief: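 Same-well cytotoxicity check on FXR-UAS-bla HEK 293T cells: 5 h attachment, 16 h compound at 37 C, CellTiter-Glo luminescence read at room temperature after 30 min.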

SMILES | outcome
O=C(O)CCC(=O)O | inactive
CCCC(O)C(CC)CO (stereo not given) | inactive
CC(O)CO (stereo not given) | inactive
CC(O)CN(CCN(CC(C)O)CC(C)O)CC(C)O (stereo not given) | inactive
O=C(O)c1cccnc1 | inactive
O=C(O)C(=O)O | inactive
CC(=O)Nc1nnc(S(N)(=O)=O)s1 | inactive
OC(Cn1cncn1)(Cn1cncn1)c1ccc(F)cc1F | inactive
O=C(O)c1cccc([N+](=O)[O-])c1 | inactive
CC(O)C(=O)O (stereo not given) | inactive
Nc1ccn([C@H]2CC[C@@H](CO)O2)c(=O)n1 | inactive
CC1(C)[C@@H]2CC[C@@]1(C)C(=O)C2 | inactive
Cc1ccccc1C(OCCN(C)C)c1ccccc1 (stereo not given) | inactive
Nc1ccc(S(=O)(=O)Nc2nccs2)cc1 | inactive
COC(=O)[C@H](Cc1ccccc1)NC(=O)[C@@H](N)CC(=O)O (H-Asp-Phe-OMe) | inactive
O=C1NC(=O)c2ccccc21 | inactive
CCCCCCCCCCCCCCCC(=O)O | inactive
Cc1ccc(C)c(OCCCC(C)(C)C(=O)O)c1 | inactive

SMILES | outcome
CC(=O)OCC(COC(C)=O)OC(C)=O | inactive
C1N2CN3CN1CN(C2)C3 | inactive
O=c1cc[nH]c(=S)[nH]1 | inactive
CCCNC(=O)NS(=O)(=O)c1ccc(Cl)cc1 | inactive
Nc1ccc(O)c(C(=O)O)c1 | inactive
NC(N)=NC(=O)c1nc(Cl)c(N)nc1N | inactive
CC(C)[C@@H]1CC[C@@H](C)C[C@H]1O | inactive
Cc1ccc(S(=O)(=O)NC(=O)NN2CCCCCC2)cc1 | inactive
O=C(c1ccccc1)c1ccccc1 | inactive
O=C1CN(/N=C/c2ccc([N+](=O)[O-])o2)C(=O)N1 | inactive
c1ccc2[nH]ccc2c1 | inactive
CCCCC(CC)COC(=O)/C=C/c1ccc(OC)cc1 (stereo not given) | inactive
COc1ccc2[nH]cc(CCNC(C)=O)c2c1 | inactive
O=C(O)CCCCCCCC(=O)O | inactive
NC(=O)NC1NC(=O)NC1=O (stereo not given) | inactive
CCCC(CCC)C(=O)O | inactive
O=NO | inactive
Cc1noc(NS(=O)(=O)c2ccc(N)cc2)c1C | inactive
